Measurements published in the supplement of paper PMC12494721.
Structures can show the parent of a compound that is named as a salt.

Experiments:
Conditions in all cases: incubation time: 27 h, anaerobic, 37 °C;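 for the amine columns active = adjusted P below 0.05 in both replicates with a change the same way and a mean fold change under 0.8 or over 1.25; inactive = the rest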
[1] = test system: Clostridium sporogenes DSM 1664; assay: growth (OD595) fold change vs plate DMSO controls (fold change (ratio)); higher = more growth
Method in brief: (§1)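 The reported measure is growth: the fold change against the median of DMSO controls on the plate. Absorbance at 595 nm from anaerobic 96-well mGAM cultures grown for 27 h at 37 °C was blank-subtracted, corrected for background with 20 µM compound solutions in water, and converted to OD with a calibration factor of 5. Fold changes above 1.5 appear as NA, and values are the mean of 2 biological replicates.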

Escherichia coli IAI1 [2] = assay: as above
Method in brief: as §1

[3] = test system: Klebsiella aerogenes DSM 30053; assay: as above
Method in brief: as §1

[4] = test system: Ruminococcus gnavus DSM 108212; assay: as above
Method in brief: as §1

[5] = test system: Klebsiella aerogenes DSM 30053; assay: fold change of Histamine concentration vs plate DMSO controls (fold change (ratio)); higher = more amine produced, active = hit call of the paper (significant change in both replicates, either direction)
Method in brief: (§2)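 Amines were quantified by LC–triple-quadrupole MS in dynamic MRM mode against external calibration curves, with drift correction within each batch. The samples were whole anaerobic mGAM cultures of four gut bacterial strains, grown for 27 h at 37 °C in 80 µL wells and extracted with cold acetonitrile/methanol with 0.1% formic acid, then centrifuged. Values are reported as fold change over DMSO controls on the same plate. The mean of 2 biological replicates is given.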

[6] = test system: Clostridium sporogenes DSM 1664; assay: fold change of Tryptamine concentration vs plate DMSO controls (fold change (ratio)); higher = more amine produced, active = hit call of the paper (significant change in both replicates, either direction)
Method in brief: as §2

[7] = test system: Ruminococcus gnavus DSM 108212; assay: as above
Method in brief: as §2

Escherichia coli IAI1 [8] = assay: fold change of Putrescine concentration vs plate DMSO controls (fold change (ratio)); higher = more amine produced, active = hit call of the paper (significant change in both replicates, either direction)
Method in brief: as §2

[9] = test system: Klebsiella aerogenes DSM 30053; assay: as above
Method in brief: as §2

Escherichia coli IAI1 [10] = assay: fold change of Cadaverine concentration vs plate DMSO controls (fold change (ratio)); higher = more amine produced, active = hit call of the paper (significant change in both replicates, either direction)
Method in brief: as §2

[11] = test system: Klebsiella aerogenes DSM 30053; assay: as above
Method in brief: as §2

[12] = test system: Ruminococcus gnavus DSM 108212; assay: fold change of 2-Phenylethylamine concentration vs plate DMSO controls (fold change (ratio)); higher = more amine produced, active = hit call of the paper (significant change in both replicates, either direction)
Method in brief: as §2

Row | SMILES | growth [1] | growth (Escherichia coli IAI1 [2]) | growth [3] | growth [4] | fold change of Histamine concentration [5] | fold change of Tryptamine concentration [6] | fold change of Tryptamine concentration [7] | fold change of Putrescine concentration (Escherichia coli IAI1 [8]) | fold change of Putrescine concentration [9] | fold change of Cadaverine concentration (Escherichia coli IAI1 [10]) | fold change of Cadaverine concentration [11] | fold change of 2-Phenylethylamine concentration [12]
1 | CC(C)(C)NC[C@@H](O)COc1cccc2c1CCCC2=O [(+) Levobunolol hydrochloride] (20 µM) | 1.08 | 0.974 | 1.11 | 0.903 | 0.936 (inactive) | 1.05 (inactive) | 1.04 (inactive) | 1.04 (inactive) | 0.985 (inactive) | 0.994 (inactive) | 0.999 (inactive) | 1.02 (inactive)
2 | Cc1cc(O)c(C(=O)N[C@@H](C(=O)N[C@@H]2C(=O)N3C(C(=O)O)=C(CSc4nnnn4C)CS[C@H]23)c2ccc(O)cc2)cn1 [Cefpiramide] (20 µM) | 0 | 0.0131 | 0.61 | 0 | 0.829 (inactive) | 0.0275 (active) | 0.0434 (active) | 0.516 (inactive) | 0.981 (inactive) | 1.92 (active) | 1.08 (inactive) | 0.0464 (active)
3 | CCCc1c2oc(C(=O)O)cc(=O)c2cc2c(=O)cc(C(=O)O)n(CC)c12 [Nedocromil sodium] (20 µM) | 0.949 | 0.993 | 1 | 0.981 | 1.06 (inactive) | 0.924 (inactive) | 0.987 (inactive) | 0.999 (inactive) | 1.01 (inactive) | 1.04 (inactive) | 0.984 (inactive) | 1 (inactive)
4 | O=C1CCC(N2C(=O)c3ccccc3C2=O)C(=O)N1 (stereo not given) [Thalidomide] (20 µM) | 1.13 | 0.98 | 1.04 | 1.15 | 1 (inactive) | 1 (inactive) | 0.971 (inactive) | 0.97 (inactive) | 1.02 (inactive) | 1.02 (inactive) | 1 (inactive) | 0.981 (inactive)
5 | Cc1ccc(Nc2c(F)cccc2Cl)c(CC(=O)O)c1 [Lumiracoxib] (20 µM) | 0.867 | 0.984 | 1.1 | 1.08 | 0.88 (inactive) | 0.956 (inactive) | 0.971 (inactive) | 1.02 (inactive) | 1.02 (inactive) | 1.02 (inactive) | 1.03 (inactive) | 0.994 (inactive)
6 | CN1CCN(C2=Nc3ccccc3Oc3ccc(Cl)cc32)CC1 [Loxapine succinate] (20 µM) | 1.12 | 1.04 | 1.04 | 1.4 | 0.932 (inactive) | 1.04 (inactive) | 0.962 (inactive) | 0.998 (inactive) | 1 (inactive) | 1.01 (inactive) | 1.02 (inactive) | 0.973 (inactive)
7 | CC1CC(OC(=O)C(O)c2ccccc2)CC(C)(C)C1 (stereo not given) [Cyclandelate] (20 µM) | 0.937 | 1.02 | 1.04 | 1.02 | 0.997 (inactive) | 1.04 (inactive) | 1.03 (inactive) | 0.959 (inactive) | 1.02 (inactive) | 1.02 (inactive) | 1.01 (inactive) | 1.03 (inactive)
8 | CN1CCC(OC(c2ccccc2)c2ccccc2)CC1 [Diphenylpyraline hydrochloride] (20 µM) | 0.998 | 0.955 | 0.989 | 1.13 | 1.05 (inactive) | 1.01 (inactive) | 0.999 (inactive) | 1.01 (inactive) | 0.995 (inactive) | 0.979 (inactive) | 0.983 (inactive) | 1.05 (inactive)
9 | CC(C)(C)NC(=O)[C@@H]1C[C@@H]2CCCC[C@@H]2CN1C[C@@H](O)[C@H](Cc1ccccc1)NC(=O)[C@H](CC(N)=O)NC(=O)c1ccc2ccccc2n1 [Saquinavir mesylate] (20 µM) | 0.98 | 1.1 | 1.03 | 1.12 | 0.937 (inactive) | 0.966 (inactive) | 0.979 (inactive) | 1.24 (inactive) | 0.993 (inactive) | 0.944 (inactive) | 1.01 (inactive) | 1.03 (inactive)
10 | CS(=O)(=O)c1ccc([C@@H](O)[C@@H](CF)NC(=O)C(Cl)Cl)cc1 [Florfenicol] (20 µM) | 0 | 0.0375 | 0.0697 | 0.306 | 0.0871 (active) | 0.0346 (active) | 0.122 (active) | 0.217 (active) | 0.459 (inactive) | 0.177 (active) | 0.508 (inactive) | 0.143 (active)
11 | CC(=O)c1ccc2c(c1)N(CCCN1CCC(CCO)CC1)c1ccccc1S2 [Piperacetazine] (20 µM) | 0.454 | 0.148 | 0.138 | 0 | 0.95 (inactive) | 1.32 (inactive) | 1.17 (inactive) | 0.95 (inactive) | 0.978 (inactive) | 0.846 (inactive) | 0.993 (inactive) | 1.29 (inactive)
12 | O=C(O)C1CSCN1 (stereo not given) [Timonacic] (20 µM) | 0.827 | 1.02 | 1 | 0.956 | 0.992 (inactive) | 1 (inactive) | 1.02 (inactive) | 1.04 (inactive) | 1.01 (inactive) | 1 (inactive) | 1 (inactive) | 0.998 (inactive)
13 | O=C1NCCN1CCN1CCC(c2cn(-c3ccc(F)cc3)c3ccc(Cl)cc23)CC1 [Sertindole] (20 µM) | 0.981 | 1.05 | 1.09 | 1.16 | 0.923 (inactive) | 0.952 (inactive) | 0.908 (inactive) | 1.31 (inactive) | 0.982 (inactive) | 0.999 (inactive) | 1 (inactive) | 1.09 (inactive)
14 | Cc1cc(CC(=O)O)n(C)c1C(=O)c1ccc(Cl)cc1 [Zomepirac sodium salt] (20 µM) | 1.21 | 0.969 | 0.981 | 1.13 | 1.05 (inactive) | 0.971 (inactive) | 0.972 (inactive) | 1.04 (inactive) | 1.01 (inactive) | 1.01 (inactive) | 0.984 (inactive) | 0.968 (inactive)
15 | Cn1c(=O)c2[nH]cnc2n(C)c1=O [Aminophylline] (20 µM) | 0.81 | 0.991 | 0.955 | 0.972 | 0.965 (inactive) | 1.06 (inactive) | 0.972 (inactive) | 1.17 (inactive) | 1.02 (inactive) | 1.01 (inactive) | 1 (inactive) | 0.939 (inactive)
16 | Cc1ccc(O)c([C@H](CCN(C(C)C)C(C)C)c2ccccc2)c1 [Tolterodine tartrate] (20 µM) | 0.996 | 1.24 | 1.04 | 1.14 | 0.956 (inactive) | 1.01 (inactive) | 0.997 (inactive) | 1.27 (inactive) | 1.01 (inactive) | 0.926 (inactive) | 1 (inactive) | 0.994 (inactive)
17 | NC(=O)c1ncn([C@@H]2O[C@H](CO)[C@@H](O)[C@H]2O)c1O [Mizoribine] (20 µM) | 0.99 | 1.06 | 1.06 | 1 | 0.951 (inactive) | 1.02 (inactive) | 1.01 (inactive) | 1.02 (inactive) | 1.02 (inactive) | 0.997 (inactive) | 1.01 (inactive) | 0.982 (inactive)
18 | Cn1c(NCCN(CCO)CCCc2ccc([N+](=O)[O-])cc2)cc(=O)n(C)c1=O [Nifekalant] (20 µM) | 1.11 | 1.06 | 1.08 | 1.22 | 0.994 (inactive) | 1.01 (inactive) | 1.01 (inactive) | 1.04 (inactive) | 1.02 (inactive) | 0.971 (inactive) | 1.01 (inactive) | 0.997 (inactive)
19 | CCOC(=O)O[C@]1(C(=O)COC(=O)CC)CC[C@H]2[C@@H]3CCC4=CC(=O)C=C[C@]4(C)[C@H]3[C@@H](O)C[C@@]21C [Prednicarbate] (20 µM) | 1.04 | 1.09 | 1.01 | 0.865 | 1.02 (inactive) | 0.97 (inactive) | 1.2 (inactive) | 0.941 (inactive) | 1.03 (inactive) | 1.01 (inactive) | 1.12 (inactive) | 1.41 (inactive)
20 | C/C(=C(\CCOP(=O)(O)O)SC(=O)c1ccccc1)N(C=O)Cc1cnc(C)nc1N [Benfotiamine] (20 µM) | 0.989 | 0.98 | 1.03 | 1.05 | 0.984 (inactive) | 1.01 (inactive) | 0.96 (inactive) | 0.942 (inactive) | 1 (inactive) | 1.04 (inactive) | 1 (inactive) | 0.959 (inactive)
21 | CC(=O)CC(c1ccccc1)c1c(O)c2ccccc2oc1=O (stereo not given) (20 µM) | 1.05 | 0.981 | 1 | 1.15 | 1.01 (inactive) | 0.979 (inactive) | 0.984 (inactive) | 1.01 (inactive) | 1 (inactive) | 0.995 (inactive) | 0.99 (inactive) | 0.99 (inactive)
22 | CCN1CC(CCN2CCOCC2)C(c2ccccc2)(c2ccccc2)C1=O (stereo not given) [Doxapram hydrochloride] (20 µM) | 1.01 | 0.969 | 0.996 | 0.884 | 0.932 (inactive) | 1.09 (inactive) | 1.07 (inactive) | 0.977 (inactive) | 0.978 (inactive) | 1.01 (inactive) | 1.02 (inactive) | 1.08 (inactive)
23 | CN(C)CCOC(=O)C(c1ccccc1)C1(O)CCCC1 (stereo not given) [Cyclopentolate hydrochloride] (20 µM) | 0.823 | 1.04 | 1.04 | 0.93 | 0.982 (inactive) | 1.01 (inactive) | 1.02 (inactive) | 1.04 (inactive) | 0.987 (inactive) | 0.977 (inactive) | 0.99 (inactive) | 1.05 (inactive)
24 | CN(C)CCOC(c1ccccc1)c1ccccc1 [Diphenhydramine hydrochloride] (20 µM) | 0.881 | 0.994 | 0.974 | 1.25 | 1 (inactive) | 1.05 (inactive) | 0.945 (inactive) | 0.962 (inactive) | 0.996 (inactive) | 0.98 (inactive) | 0.985 (inactive) | 0.914 (inactive)
25 | Nc1c(CC(=O)O)cccc1C(=O)c1ccc(Br)cc1 [Bromfenac] (20 µM) | 1.21 | 1.15 | 1.04 | 1.13 | 0.965 (inactive) | 1.01 (inactive) | 1.08 (inactive) | 1.02 (inactive) | 1 (inactive) | 0.911 (inactive) | 1.01 (inactive) | 1.15 (inactive)
